Assay results taken from PubChem BioAssay (NCI).
Compounds without any hit were thinned out: in the full panel of roughly 83,000, 20% have a hit.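 In brief: 96-well plates, 48 h treatment, single concentration, percent growth endpoint.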 Activity calls are given as the source filed them. How the source made its calls: active means growth percent below 10; inactive means the rest.

Columns and labels:
Experiment in all cases: NCI-60 one-dose screen, 48 h (100 = growth as untreated, 0 = no growth, -100 = all killed)
Settings in all cases: 10 µM unless noted
NCI-H23 lung = tested on: NCI-H23 lung
NCI-H226 lung = tested on: NCI-H226 lung
NCI-H322M lung = tested on: NCI-H322M lung
HOP-62 NSCLC = tested on: HOP-62 NSCLC
NCI-H460 lung = tested on: NCI-H460 lung
HOP-92 NSCLC = tested on: HOP-92 NSCLC
NCI-H522 lung = tested on: NCI-H522 lung
A549/ATCC NSCLC = tested on: A549/ATCC NSCLC
786-0 renal = tested on: 786-0 renal
COLO 205 colon = tested on: COLO 205 colon
DU-145 prostate = tested on: DU-145 prostate
MALME-3M melanoma = tested on: MALME-3M melanoma
MDA-MB-231 breast = tested on: MDA-MB-231 breast
RXF 393 renal = tested on: RXF 393 renal
SF-268 CNS = tested on: SF-268 CNS
SF-295 CNS = tested on: SF-295 CNS
SF-539 CNS = tested on: SF-539 CNS
UACC-257 melanoma = tested on: UACC-257 melanoma
M14 melanoma = tested on: M14 melanoma

Measured: growth

COc1ccc(-c2cc(-c3ccc(Nc4ccnc5cc(Cl)ccc45)cc3)nc(N3CCOCC3)n2)cc1
inactive: NCI-H23 lung 68% | NCI-H226 lung 69.4% | NCI-H322M lung 87% | HOP-62 NSCLC 81.6% | NCI-H460 lung 13.3% | HOP-92 NSCLC 67.2% | NCI-H522 lung 48% | A549/ATCC NSCLC 12.3% | 786-0 renal 69.6% | COLO 205 colon 44.7% | DU-145 prostate 21.7% | MDA-MB-231 breast 52.4% | RXF 393 renal 34.9% | SF-268 CNS 72.1% | SF-295 CNS 94.6% | UACC-257 melanoma 79% | M14 melanoma 12.9%
active: MALME-3M melanoma -39.1% | SF-539 CNS -41.1%

COc1ccc(-c2nnc(SCC(=O)c3ccc(Cl)cc3)o2)cc1
inactive: NCI-H23 lung 93.9% | NCI-H226 lung 103% | NCI-H322M lung 108% | HOP-62 NSCLC 95.7% | NCI-H460 lung 110% | HOP-92 NSCLC 105% | NCI-H522 lung 76.3% | A549/ATCC NSCLC 92% | 786-0 renal 96.9% | COLO 205 colon 112% | DU-145 prostate 108% | MALME-3M melanoma 106% | MDA-MB-231 breast 98.7% | RXF 393 renal 113% | SF-268 CNS 101% | SF-295 CNS 101% | SF-539 CNS 95.6% | UACC-257 melanoma 107% | M14 melanoma 106%

COc1cc(-c2nc(C(=O)NCC(=O)NO)nn2-c2ccc(Cl)cc2)cc(OC)c1OC
inactive: NCI-H23 lung 97.1% | NCI-H226 lung 91.8% | NCI-H322M lung 118% | HOP-62 NSCLC 93.6% | NCI-H460 lung 107% | HOP-92 NSCLC 86.5% | NCI-H522 lung 86.8% | A549/ATCC NSCLC 90.1% | 786-0 renal 101% | COLO 205 colon 103% | DU-145 prostate 107% | MALME-3M melanoma 129% | MDA-MB-231 breast 101% | RXF 393 renal 107% | SF-268 CNS 104% | SF-295 CNS 107% | SF-539 CNS 96.7% | UACC-257 melanoma 86.8% | M14 melanoma 101%
